# Compound activity deposited in PubChem by several laboratories.
# Rows were chosen to be rich in hits. Some 2.8% of all compounds tested hit in one or more screens of this group.
# PP5 inh = PP5 (human) phosphatase inhibition; P53041; purified PP5c, OMFP substrate fluorescence; inhibition, % at 6.7 µM; 320,000 tested, 0.18% active; AID 1987;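 active means inhibition above the campaign's mean inhibition across all tested compounds plus 3 SD, cut at about 9.5% in these data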;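 further: 0% = DMSO only and 100% = 100 µM cantharidin control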
# Rev-erbA mod = Rev-erb alpha (human) modulation | activity, % at 10 µM | AID 1259318 | P20393 | 370,000 tested, 0.79% active | Rev-erbα–FITC-DNA binding, fluorescence polarization, 90 min;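 active means activity above about 14%, limit read from the data; passing the limit was not always enough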;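 further: 0% = DMSO wells with 35 nM protein and 100% = DMSO wells with 750 nM protein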
# Target sequence (P20393 whole entry, looked up): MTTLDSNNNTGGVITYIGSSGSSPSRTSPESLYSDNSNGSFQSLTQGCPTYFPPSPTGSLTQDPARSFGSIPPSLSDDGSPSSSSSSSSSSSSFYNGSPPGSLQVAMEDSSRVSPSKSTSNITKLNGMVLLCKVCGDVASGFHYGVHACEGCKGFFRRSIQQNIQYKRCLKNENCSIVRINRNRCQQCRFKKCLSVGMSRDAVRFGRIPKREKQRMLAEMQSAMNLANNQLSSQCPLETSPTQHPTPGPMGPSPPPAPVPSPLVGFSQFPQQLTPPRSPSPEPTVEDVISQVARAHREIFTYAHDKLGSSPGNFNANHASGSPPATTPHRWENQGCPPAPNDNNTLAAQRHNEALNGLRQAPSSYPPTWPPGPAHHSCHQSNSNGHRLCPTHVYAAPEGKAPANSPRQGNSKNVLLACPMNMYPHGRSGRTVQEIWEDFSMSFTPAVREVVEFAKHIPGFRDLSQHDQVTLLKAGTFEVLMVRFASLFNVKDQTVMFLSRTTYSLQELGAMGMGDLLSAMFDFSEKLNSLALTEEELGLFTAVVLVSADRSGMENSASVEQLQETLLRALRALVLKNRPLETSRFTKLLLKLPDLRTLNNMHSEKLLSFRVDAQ
# PP1 inh = counter-screen for PP5 inhibitors: inhibitors of human PP1-alpha; P62136; inhibition, % at 6.7 µM; AID 2235; purified PP1alpha, OMFP fluorescence; 320,000 tested, 0.9% active;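 active means inhibition above the mean inhibition of all tested compounds plus 3 SD, computed separately for each screening campaign, cut at about 15% in these data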
# GASC-1 inh = human JMJD2C demethylase inhibition. GST-JMJD2C(1-420) H3K9me3 demethylation, DELFIA europium. AID 2099. 330,000 tested, 0.069% active. Q9H3R0. inhibition, % at 2.35 µM;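 active means more than half of a compound's replicate wells show inhibition beyond 50%, single wells judged on their own value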;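 further: signal counts dimethyl H3K9 product captured on neutravidin plate; 0% = median of DMSO wells and 100% = 0.3 times that DMSO median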
# PG9 Ab binder = small molecules binding HIV-1 gp120 antibody PG9; 360,000 tested, 0.43% active; AID 624416; inhibition, % at 6.7 µM; TR-FRET gp120-PG9 antibody binding; in the data active means inhibition above about 8.5%
# proKLK7 act = proKLK7 (human) activation, primary screen | P49862 | purified proKLK7, EDANS-DABCYL substrate fluorescence; 100% is mature enzyme control, 0% vehicle | activation, % at 7 µM | 370,000 tested, 0.9% active;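 active means activation above the mean of all tested compounds plus 3 SD, computed per campaign excluding outliers beyond control limits, cut at about 13% in these data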
# proKLK7 act conf = proKLK7 activation, confirmation. shares compounds with proKLK7 act. purified proKLK7, EDANS-DABCYL substrate fluorescence; scaled: vehicle 0, mature enzyme 100. activation, % at 7 µM. 3,200 tested, 68% active. AID 686949;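 active means activation, as change over the incubation, above the mean of all tested compounds plus 3 SD, cut at about 13% in these data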
# EDANS-DABCYL int = fluorescence interference counter-screen for KLK7 activators; activation, % at 7 µM; shares compounds with proKLK7 act; 3,200 tested, 80% active; EDANS-DABCYL substrate fluorescence interference, no enzyme, 4 h; solvent 0%, active enzyme control 100%;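 active means activation above the all-compound mean plus 3 SD, ignoring values outside control-based bounds, cut at about 4.8% in these data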;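 further: value is the 4 h activation minus the activation read at time zero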
# Active calls of the source: *; . = not tested or not shown.
SMILES,PP5 inh,Rev-erbA mod,PP1 inh,GASC-1 inh,PG9 Ab binder,proKLK7 act,proKLK7 act conf,EDANS-DABCYL int
CC(C)OC(=O)CSc1nnc2c3ccccc3n(C)c2n1,-7,0,10,7,1,0,.,.
COc1ccc(-c2nn3c(-c4n[nH]c5c4CCC5)nnc3s2)cc1,.,-14,.,.,.,-1,.,.
CCOC(=O)c1cnc(-n2nc(C)cc2C)nc1Oc1ccccc1F,4,-1,-1,1,-2,0,.,.
CC/C(C)=N/N1C(=O)c2ccccc2NC1(C)CC (centres undefined),2,4,-1,-2,1,19*,45*,39*
CC(C)C[C@H](NS(=O)(=O)c1ccc(F)cc1F)C(=O)N1CCC[C@H]1C(=O)NCc1ccccc1,.,-3,.,.,1,0,.,.
COC(=O)c1cc(NC(=O)CC(=O)c2cccc(N)c2)cc(C(=O)OC)c1,.,7,.,.,-1,15*,-1,0
COc1c2c(cc3ccc(=O)oc13)CCO2,-1,-3,-6,-2,2,20*,28*,29*
Cc1ccc(C2C=C(c3ccccc3OC(F)F)Nc3ncnn32)cc1 (centres undefined),9,-6,0,21,2,18*,76*,80*
CC1(C)CC(=O)c2cc(OCC(=O)N3CCCCCC3)ccc2O1,-1,1,-8,-3,-2,26*,68*,75*
C[C@H]1C2CC(OC(=O)Nc3ccc(C#N)cc3)C(C2)[C@H]2CCCCN21 (some centres undefined),.,8,.,.,.,0,.,.
Nc1cc(Nc2ccccc2)c2nonc2c1[N+](=O)[O-],3,6,-6,-17,0,13*,-1,0
C[C@H]1[C@H](NC(=O)c2ccc(Cl)cc2)CC[C@@]23CCCN2C(=O)CCC[C@@H]13,.,-5,.,.,.,.,.,.
COc1ccc(N2CCN(CCC(=O)c3ccc4ccccc4c3)CC2)cc1,0,6,2,-2,1,22*,15*,15*
CCOC(=O)c1[nH]c2ccc(OC)cc2c1NC(=O)CCN1CCCC(C)C1 (centres undefined),2,4,-3,-18,-2,27*,9,3
CC[C@]12c3[nH]c4ccccc4c3CCN1C(=O)C(CC(=O)NCCCN(C)C)C[C@@H]2C(=O)N1CCN(C(=O)C2CC2)CC1 (some centres undefined),.,1,.,8,-1,-1,.,.
Cn1c(=O)c2cc(NC(=S)NCc3ccccc3F)ccc2n1C,.,-1,.,.,0,34*,10,8.7*
C=CCn1c(=N)c(C(=O)NCCCOC)cc2c(=O)n3cccc(C)c3nc21,0,0,0,2,2,120*,56*,66*
CC(C)C[C@@H]1COc2cccc(N3CCCC3)c2S(=O)(=O)N1,.,-6,.,.,-1,1,.,.
O=C(Cc1ccccc1)c1c[nH]c(C(=O)NCCCn2ccnc2)c1,0,0,-4,2,0,0,.,.
O=C(COC(=O)c1ccc(Sc2ncn[nH]2)c([N+](=O)[O-])c1)Nc1cccc(Cl)c1F,.,-4,.,.,.,0,.,.
CCCCOc1ccc(C)cc1CN(CCO)CCO,3,-2,-1,-3,-2,0,.,.
O=C(Nc1ccc(-c2nc3ccccc3[nH]2)cc1)c1cccc(N2C(=O)CCC2=O)c1,0,-11,-2,8,-3,127*,167*,171*
COc1ccc(N(CC(=O)Nc2ccc(C)cn2)S(=O)(=O)c2c(C)noc2C)cc1,3,-2,1,5,0,16*,1,0
C#CCNC(=O)C[C@@H]1C(=O)N2CCCC3=C2[C@@]1(C(=O)OC)CCCC3,.,-4,.,.,.,0,.,.
C=CCn1c(N)c(C(=O)OC(C)CC)c2nc3ccccc3nc21 (centres undefined),.,5,.,-7,-1,69*,-33,-19
